Pf growth 96h = Primary qHTS for delayed death inhibitors of the malarial parasite plastid, 96 hour incubation. P. falciparum luciferase reporter growth, 96 h. Potency, µM (titrated, usually from 28.7 µM), for the others: at the top dose activity change, negative = inhibition, hits mostly inhibitors. 320,000 tested, 6.9% active; also: potency is read from the fitted curve at half-maximal effect; % is scaled to controls: 0 for no effect and ±100 for the full control effect
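P. falciparum expressing integrated firefly luciferase, in erythrocytes at 2% hematocrit, 0.05% parasitemia, incubated with compounds 96 h at 37 C, 5% CO2. Growth inhibition read as loss of luminescence; two-generation exposure targets delayed-death apicoplast inhibitors.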
Cycloheximide cs = Cycloheximide Counterscreen for Small Molecule Inhibitors of Shiga Toxin; cell reporter, cycloheximide protein synthesis inhibition counterscreen; max response, %; 300,000 tested, 12% active; AID 2314, 2010; in the data active = max response mostly above about 13%, no sharp cut-off; inactive = mostly below about 14%; also: read at 38.3 µM for the half of the compounds with a filed dose; 0% is about no effect
Shiga inhibitor = A qHTS for Small Molecule Inhibitors of Shiga Toxin; Vero cells, Shiga toxin protein synthesis inhibition reporter; inhibition, % at 38.7 µM; 290,000 tested, 9.2% active; in the data active = inhibition mostly above about 28%, no sharp cut-off; inactive = mostly below about 43%; also: 0% is about no effect
SARS PLP yeast = qHTS of Yeast-based Assay for SARS-CoV PLP | S. cerevisiae expressing SARS-CoV PLpro, growth rescue | Potency, µM (top dose mostly 32.9 µM), inactives show at the highest dose activity, positive = growth rescue, hits mostly activators | 330,000 tested, 0.19% active | AID 485353, 2010; calls by dose curve; also: potency is read from the fitted curve at half-maximal effect; 0% is about no effect; nearly all actives have a fitted effect of over 55% in size
Pf growth 48h = Primary qHTS for delayed death inhibitors of the malarial parasite plastid, 48 hour incubation; P. falciparum luciferase growth in erythrocytes, 48 h; 310,000 tested, 5.9% active; Potency, µM (top dose mostly 28.7 µM), without a hit: at the highest dose activity change, negative = inhibition, actives largely listed as inhibitors; AID 504832, 2011; also: potency is read from the fitted curve at half-maximal effect; % is scaled to controls: 0 for no effect and ±100 for the full control effect
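Luciferase-expressing parasites in RBCs, 2% Hct / 0.1% parasitemia final; RPMI 1640 + 0.5% Albumax; 37 C, 5% CO2, one generation; luminescence read-out, lower signal = inhibition.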
NS1 inh = qHTS Assay for Inhibitors of Influenza NS1 Protein Function; AID 2326, 2010; 270,000 tested, 0.4% active; Potency, µM (doses to about 46.1 µM), without a hit: top-dose activity, positive = more growth; calls by dose curve; also: potency is read from the fitted curve at half-maximal effect; actives are rising curves; nearly all actives have a fitted effect of over 50% in size
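S. cerevisiae expressing influenza A NS1, grown in glucose, washed, then diluted 1:100 into pH 6.0 -URA galactose medium with 23 nl compound. Growth recovery read as OD600; NS1-free strain serves as control.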
* marks the source's active call; other numbers are inactive results; ? = inconclusive; · = no result shown; + = active, no number. In the library only some 21% were active in any assay of this set; here they are far more common. Unless noted, calls follow the shape of the dose curve; as a rule, active = well fitted inhibition curve with a large enough effect; inconclusive = small, poorly fitted or top-dose-only effect, or another doubt; inactive = no such curve, though single readings can be large or run the other way.

SMILES | Pf growth 96h | Cycloheximide cs | Shiga inhibitor | SARS PLP yeast | Pf growth 48h | NS1 inh
CCOC(=O)C1=CN(Cc2cccc(Br)c2)S(=O)(=O)NC1C (stereo not given) | · | · | · | 1.9% | · | ·
CCc1nnc(NC(=O)c2cccc(NC(=O)C(C)C)c2)s1 | 42.5% | 45.0* | 66.6 | 1.1% | 67.7% | 14.5%
Cc1ccc(S(=O)ON2CCC(C(=O)O)(c3ccccc3)CC2)cc1 (stereo not given) | · | · | · | · | · | -5.1%
COc1ccc(N(CC(=O)NC2CCCCCC2)S(=O)(=O)c2ccccc2)cc1Cl | ? | -1.6 | -22.8 | 1.0% | ? | -2.8%
Cn1nc(C(=O)OCC(=O)NCCc2ccccc2)c2ccccc2c1=O | 12.4% | 26.8* | 6.7 | -2.2% | ? | -16.3%
CCCc1nn(C)c(C(=O)Nc2cccc(CC)c2)c1Cl | 58.3% | 18.5* | + | 8.2% | 39.0% | -18.5%
CN1CCN(CC(O)c2ccccc2)CC1 (stereo not given) | 35.1% | -1.2 | 2.2 | 7.6% | 9.1% | 12.4%
N#C/C(=C\c1ccc(/C=C(/C#N)c2nn(CCO)c(N)c2C#N)cc1)c1nn(CCO)c(N)c1C#N | -0.2% | -1.3 | -8.7 | 11.2% | 6.7% | 4.4%
Cc1cc(O)c(C(=O)/C=C/c2ccccc2Br)c(=O)o1 | -15.6% | 20.2* | · | -2.3% | ? | ?
COc1ccc(S(=O)(=O)Nc2cccc(S(=O)(=O)NC3=NCCC3)c2)cc1[N+](=O)[O-] | 10.1% | · | · | 4.2% | 29.7% | ·
COc1cccc(NC(=O)Nc2ccc(Br)cn2)c1 | 143.8% | 25.8* | 78.2* | 0.2% | 102.6% | -2.6%
C/C(CC(=O)Nc1cc(C)ccn1)=N\NC(=O)C(=O)Nc1cccc(C)c1 | 1.47µM* | 26.4* | 32.5 | -22.5% | 81.8% | 1.0%
CCn1cc(C(=O)O)c(=O)c2cc(S(=O)(=O)N(C)C)ccc21 | 105.0% | 0.9 | -2.7 | -10.1% | 37.6% | 3.1%
Cc1sc2nc(CSCC(=O)Nc3ccccc3C#N)[nH]c(=O)c2c1C | 5.22µM* | -1.2 | -6.7 | 9.1% | -8.1% | 20.2%
COc1ccccc1OCCCC(=O)NC(C)c1ccccc1 (stereo not given) | 112.7% | -2.2 | 15.1 | 0.6% | 0.0% | -2.2%
O=C(CC12CC3CC(CC(C3)C1)C2)Nc1cccc2ncccc12 | ? | -1.8 | -2.5 | 17.0% | · | -5.4%
Cc1noc(C)c1NC(=O)NC(c1ccccc1)c1ccccc1 | -3.9% | -0.8 | -4.9 | 0.6% | 3.1% | -3.6%
CCC(=O)N1c2ccc(S(=O)(=O)N3CCN(c4cc(C)ccc4C)CC3)cc2CC1C (stereo not given) | ? | -1.0 | -3.7 | -2.8% | ? | 14.7%
CC(C)Cn1cc(C(=O)N2CCN(c3ccccn3)CC2)c2c3ccccc3n(C)c2c1=O | 9.28µM* | -1.0 | 2.4 | 0.0% | 7.38µM* | -40.5%
C=CCN=C1NN=C(c2ccc3c(c2)OCCO3)CS1 | 8.3% | 21.2* | 41.5* | 22.5% | 43.6% | ·
CCOc1ccc(-c2[nH]nc3c2C(c2ccc4c(c2)OCO4)C(C#N)=C(N)O3)cc1OC (stereo not given) | 13.1µM* | 1.5 | 30.9 | 4.3% | -16.4% | -16.3%
CN(C)C(=O)c1c2c(nc3ccccc13)-c1ccccc1CC2 | 53.4% | -3.3 | -18.9 | 0.4% | -1.8% | 2.2%
Cc1onc(-c2ccccc2Cl)c1C(=O)N1CCN(Cc2ccc3c(c2)OCO3)CC1 | 13.1µM* | -2.0 | -24.2 | 0.1% | -1.8% | -1.9%
CC1CCN(CCCn2c(=S)[nH]c3ccccc3c2=O)CC1 | 94.0% | 7.8 | -12.7 | 13.9% | -2.9% | 7.0%
CCCC(=O)Nc1ccc2nn(-c3ccc(OC)cc3)nc2c1 | -12.9% | 40.6* | · | -0.9% | 133.3% | -16.3%
O=C(NCCN1CCOCC1)c1ccc(Cl)c(S(=O)(=O)N2CCOCC2)c1 | ? | 8.4 | -6.7 | 33.0% | -5.3% | 11.2%
CCOC(=O)c1ccc(NC2c3ccccc3C(=O)N2c2ccc(C)cn2)cc1 (stereo not given) | 11.7µM* | -2.8 | 25.7 | 0.5% | · | 1.2%
